“And” between values parts separate entries of the source, which are not always exact repeats. Equal values may be shown once. Results filed as inconclusive are left out. Entries that show only a call come without a potency. The source made the active and inactive calls. Calls follow the shape of the dose curve; as a rule, active = well fitted activation curve with a large enough effect in the repeat runs; inconclusive = weak or mixed curves; inactive = flat fitted curve, though single readings scatter.

Among the data in PubChem BioAssay (Tox21) are Potency values, retold here.
Potency is read from the fitted curve at half-maximal effect.

This test in a line: A CellTox Green Cytotoxicity Assay to monitor cytotoxicity in HepG2 cells - 24 hour (AID 1224878). Also: nearly all actives have a fitted effect of over 45% in size. The following applies: CellTox Green fluorescence; series mostly up to 76.8 µM. The source says: National Center for Advancing Translational Sciences [NCATS]
NIH Chemical Genomics Center [NCGC]
U.S. Environmental Protection Agency [EPA]
National Institutes of Environmental Health Sciences [NIEHS]
National Toxicology Program [NTP]
Cell-based models are critical for drug discovery. Determining the natural cytotoxic effects resulting from test compounds is an essential research activity. A CellTox Green Cytotoxicity Assay to monitor cytotoxicity in real time of continues cell culture during 40 hours of the compound treatment was used to screen Tox21 10K library compounds in HepG2 cells. CellTox Green Cytotoxicity Assay is a nonlytic, homogeneous, biofluorescent method to measure cytotoxicity in cell culture after experimental manipulation. The assay system uses a proprietary asymmetric cyanine dye that is excluded from viable cells but preferentially stains the dead cell's DNA. […] Viable cells produce no appreciable increases in fluorescence. Therefore, the fluorescence signal produced by the binding interaction with dead cell DNA is proportional to cytotoxicity.
The mixture of HepG2 cell suspension and reagents were dispensed at 600cells/6 ul/well in 1536-well tissue culture treated black solid bottom plates using a Multidrop dispenser. After the assay plates were incubated at a 37 C/5% CO2 incubator for 5 hours, 23 nL of compounds dissolved in DMSO, positive and negative controls was transferred to the assay plate by a pintool work station. The plates were incubated at 37 C for 40 hours. The fluorescence intensity were measured at 0h, 8h, 16h, 24h, 32h and 40h time points using ViewLux plate reader during compound treatment.
With `CCOC(=O)CCC(C)=O`, the Potency entry was “inactive”.
The result for `CCC=O` reads “inactive”; that for `CCCCCOC(=O)CCCCC`, “inactive”; that for `CC(=O)CC(C)(C)C1CCCCC1`, “inactive”.
As for `O=C1CCCCCCCCCCCN1`, the Potency result was “inactive”.
For `CCCc1cc(C(N)=S)ccn1`, the Potency result is “inactive”.
`NS(=O)(=O)c1ccc(C(=O)O)cc1`: the Potency result was “inactive”.
With `CC(C)(C)c1ccc(O)c(O)c1`, the Potency entry was “inactive”.
Consider `CC(C)NC(=O)NC(C)C`, for which the Potency entry is “inactive”.
Take `CC(=O)Nc1ccc(S(N)(=O)=O)cc1`: the Potency entry is “inactive”.
With `O=S(O)CO`, the Potency entry was “inactive”.
Consider `CCO/C([O-])=N/c1c[n+](N2CCOCC2)no1`, for which the Potency result was “inactive”.
Take `COc1cc(C(=O)N2CCCCCCC2)cc(OC)c1OC`: the Potency entry was “inactive”.
In the case of `CCCCCCOC(=O)CCCCC(=O)OCCCCCC` it was “inactive”; in that of `CN1CC(=O)NC1=N`, “inactive”.
On to `NC(CSCC(=O)O)C(=O)O` (stereo not given), for which the Potency entry is “inactive”.
The result for `CC(C)NCC(O)c1ccc(NS(C)(=O)=O)cc1` (stereo not given) reads “inactive”; that for `CC(C)OC(=O)c1ccccc1`, “inactive”.
As for `O=C(O)CCCl`, the Potency result was “inactive”.
The result for `CC/C=C\CCOC(C)=O` reads “inactive”; that for `COC(=O)c1cc(C(=O)OC)cc(S(=O)(=O)O)c1`, “inactive”.
In the case of `O=C(O)COc1nn(Cc2ccccc2)c2ccccc12` it was “inactive”; in that of `O=C1CC2CC1C1CCCC21` (stereo not given), “inactive”; in that of `CN(C(=O)c1c(O)c2ccccc2n(C)c1=O)c1ccccc1`, “inactive”.
For the molecule `Cc1ccc(=O)n(-c2ccccc2)c1`, the Potency entry is “inactive”.
In the case of `O=C(CCCN1CCN(c2ccccn2)CC1)c1ccc(F)cc1` it was “inactive”; in that of `CCCCCCCCCCCC`, “inactive”; in that of `COc1ccc(CCN(C)CCCC(C#N)(c2cc(OC)c(OC)c(OC)c2)C(C)C)cc1OC` (stereo not given), “inactive”.
In the case of `CCC(=O)OC(C)c1ccccc1` (stereo not given) it was “inactive”; in that of `CC(C)(O)C(=O)c1ccccc1`, “inactive”.
On to `C=C(C)CS(=O)(=O)O`, for which the Potency result was “inactive”.
The result for `CCSC(=O)N(CC(C)C)CC(C)C` reads “inactive”.
For the molecule `COC(=O)[C@@H](N)Cc1ccc(O)c(O)c1`, the Potency entry was “inactive”.
In the case of `CN(C)CCCN1c2ccccc2CCc2ccc(Cl)cc21` it was 38.9 µM (active) and 23.9 µM (active); in that of `OC[C@]1(O)OC[C@@H](O)[C@H](O)[C@@H]1O`, “inactive”; in that of `CN1CCCC1`, “inactive”.
`Cn1cc(S(C)=O)c(=O)c2ccc(F)cc21` (stereo not given): the Potency result is “inactive”.
In the case of `O=C1OC(=O)C2CCCCC12` (stereo not given) it was “inactive”; in that of `COC(=O)c1ccc(C)cc1C1=NC(C)(C(C)C)C(=O)N1` (stereo not given), “inactive”; in that of `N=C(N)c1ccc2cc(OC(=O)c3ccc(N=C(N)N)cc3)ccc2c1`, “inactive”.
